In PubChem BioAssay (EPA / NIEHS):
“And” between values parts separate entries of the source, which are not always exact repeats. Equal entries are not always repeated. Results filed as inconclusive are left out. The source made the active and inactive calls. How the source made its calls: active means hit-call score of the fitted dose curve at least 0.9, where 1 is the maximum; inconclusive means response in the unintended direction; inactive means score below 0.9.

Assay: ACEA_ER_AUC_viability: ACEA Biosciences xCELLigence Real-Time Cell Analysis on Estrogen Receptor Agonism for Viability (AID 2283782);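 further: continuous compound exposure with impedance area under curve over 80 h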
Description: ACEA_ER is a cell-based, single-readout assay that uses T47D, a human breast cell line, with measurements taken at 80 hours after chemical dosing in a 96-well plate, although TO2 (mc0.srcf) used a 384-well plate. Differences in plate size can be ignored given data normalization.ACEA_ER_AUC_viability is one of two assay component(s) measured or calculated from the ACEA_ER assay. It is designed to make measurements of real-time cell-growth kinetics, a form of growth reporter, as detected with electrical impedance signals by Real-Time Cell Electrode Sensor (RT-CES) technology.Data from the assay component ACEA_ER_AUC_viability was analyzed in the positive analysis fitting direction relative to DMSO as the negative control and baseline of activity. Using a type of growth reporter, loss-of-signal activity can be used to understand changes in the viability. Furthermore, this assay endpoint can be referred to as a secondary readout, because this assay has produced multiple assay endpoints where this one serves a viability function. To generalize the intended target to other relatable targets, this assay endpoint is annotated to the cell cycle intended target family, where the subfamily is cytotoxicity.
The xCELLigence system Multi-E-Plate stations were used to measure the time-dependent response to chemicals. Each compound was tested in an eight-point, 1:4 serial dilution series starting at a maximum final concentration of 100 uM. A maximum starting concentration of 0.5% DMSO was present in the 100 uM chemical samples and was diluted along with the test article dilution series. The screen was performed in biological duplicate using two separate, 96-well, E-Plates 96 for each dilution series (n = 2). Positive controls (MG132 and E2) and a negative control (assay media) were tested in quadruplicate on each testing plate. Then, 0.5% and 0.125% DMSO were tested in duplicates in each plate to serve as solvent controls for the 2 highest concentrations of testing compounds: 100 uM and 25 uM. Reference compounds were tested with 8 concentrations with 1:5 serial dilutions. All screening was carried out by ACEA Biosciences, Inc. (San Diego, CA). T-47D cells purchased from ATCC were maintained in RPMI1640 media supplemented with 10% characterized fetal bovine serum (FBS). Before screening, T-47D cells were preconditioned in assay medium: phenol red-free RPMI1640 supplemented with 10% charcoal-stripped FBS. Cells were then detached and seeded in E-Plates 96 in assay medium. After overnight monitoring of growth once every hour, compounds were added to […] cells and remained in the medium until the end of the experiment. Cellular responses were then recorded once every 5 min for the first 5 h, and once every hour for an additional 100 h.

Q: For `C=CC(=O)OCC(CC)(COC(=O)C=C)COC(=O)C=C`, which AC50 is on record?
A: 10.1 µM (active)

Q: With `O=S1(=O)OCC2C(CO1)C1(Cl)C(Cl)=C(Cl)C2(Cl)C1(Cl)Cl` (stereo not given) as the compound, how does the AC50 read?
A: 83 µM (active)

Q: Which outcome does the source give for `Nc1cc2c3c(c1)C(c1ccccc1)=N[C@@H](NC(=O)c1cccnc1)C(=O)N3CC2` here?
A: inactive

Q: With `CCOP(=S)(OCC)SCSc1ccc(Cl)cc1` as the compound, how does the AC50 read?
A: 27.9 µM (active)

Q: With `Cc1ccc(C(=O)Cl)cc1` as the compound, how does the outcome read?
A: inactive

Q: With `CC(C)Nc1ccc(Nc2ccccc2)cc1` as the compound, how does the AC50 read?
A: 18 µM (active)

Q: Which AC50 does the source give for `CCCCCCCc1ccc(O)cc1` here?
A: 28 µM (active) and 26.6 µM (active) and 27.7 µM (active)

Q: For `Cc1ccc2c(c1N)C(=O)c1ccccc1C2=O`, which outcome is on record?
A: inactive

Q: Which outcome does the source give for `Nc1ccc([N+](=O)[O-])cc1Cl` here?
A: inactive

Q: With `CC(Cl)CN(C)C` (stereo not given) as the compound, how does the AC50 read?
A: 34.9 µM (active)

Q: Which outcome does the source give for `O=C(O)C(F)(F)OC(F)(F)C(F)(F)OC(F)(F)C(=O)O` here?
A: inactive

Q: For `Oc1ccccc1Br`, which outcome is on record?
A: inactive

Q: With `CC(C)(C)c1ccccc1OP(=O)(Oc1ccccc1)Oc1ccccc1` as the compound, how does the outcome read?
A: inactive

Q: Which outcome does the source give for `CC(C)(C)OOC(C)(C)C` here?
A: inactive

Q: Which outcome does the source give for `COC(N)=O` here?
A: inactive

Q: With `CC(Cc1ccc(OCC(=O)O)cc1)NCC(O)c1csc(C(F)(F)F)n1` (stereo not given) as the compound, how does the outcome read?
A: inactive

Q: With `Cc1cc(C)c(C(=O)P(=O)(c2ccccc2)c2ccccc2)c(C)c1` as the compound, how does the AC50 read?
A: 73.1 µM (active)

Q: For `CCOP(=S)(OCC)SCn1nnc2ccccc2c1=O`, which outcome is on record?
A: inactive

Q: Which outcome does the source give for `C/C(=N\NC(=O)Nc1cc(F)cc(F)c1)c1ncccc1C(=O)O` here?
A: inactive

Q: With `O=c1ssc(Cl)c1Cl` as the compound, how does the outcome read?
A: inactive

Q: With `C=C(C)C(=O)OCC1CO1` (stereo not given) as the compound, how does the outcome read?
A: inactive

Q: For `O=C(CBr)OCc1ccccc1`, which outcome is on record?
A: inactive

Q: Which AC50 does the source give for `CCCCC(CC)COP(=O)(Oc1ccccc1)Oc1ccccc1` (stereo not given) here?
A: 85.5 µM (active)

Q: For `Cc1ccc([N+](=O)[O-])cc1C`, which outcome is on record?
A: inactive

Q: For `CCOP(=S)(OCC)SCS(=O)(=O)CC`, which outcome is on record?
A: inactive

Q: With `CC1(C)CN=C(NN=C(/C=C/c2ccc(C(F)(F)F)cc2)/C=C/c2ccc(C(F)(F)F)cc2)NC1` as the compound, how does the AC50 read?
A: 2.02 µM (active)

Q: For `CCN(CC)C1CCCCC1`, which outcome is on record?
A: inactive

Q: With `CC(O)C#N` (stereo not given) as the compound, how does the AC50 read?
A: 50 µM (active)

Q: With `COC(=O)C(F)(F)C(F)(F)OC(F)(C(F)(F)F)C(F)(F)OC(F)=C(F)F` (stereo not given) as the compound, how does the outcome read?
A: inactive

Q: Which outcome does the source give for `FC(F)(F)C(F)(C(F)(F)F)C(F)(F)C(F)(F)CC1CO1` (stereo not given) here?
A: inactive

Q: For `NNC(N)=S`, which outcome is on record?
A: inactive

Q: For `O=P(Oc1ccccc1)(Oc1ccccc1)Oc1ccccc1`, which AC50 is on record?
A: 86.8 µM (active)

Q: With `OCC(F)(F)OC(F)(F)C(F)(F)OC(F)(F)C(F)(F)OC(F)(F)CO` as the compound, how does the AC50 read?
A: 137 µM (active)

Q: With `CCOC(=O)c1ccccc1C(=O)OCC` as the compound, how does the outcome read?
A: inactive

Q: With `N#C/C=C/c1ccccc1` as the compound, how does the AC50 read?
A: 50 µM (active)

Q: Which outcome does the source give for `O=P(OCC(Br)CBr)(OCC(Br)CBr)OCC(Br)CBr` (stereo not given) here?
A: inactive

Q: For `O=C(O)C(F)(F)OC(F)(F)C(F)(F)OC(F)(F)F`, which outcome is on record?
A: inactive

Q: With `c1ccc2c(c1)Nc1ccccc1S2` as the compound, how does the outcome read?
A: inactive

Q: Which outcome does the source give for `Nc1ccc(Sc2ccc(N)cc2)cc1` here?
A: inactive

Q: With `CCCN(CCC)c1c([N+](=O)[O-])cc(C(C)C)cc1[N+](=O)[O-]` as the compound, how does the AC50 read?
A: 87.3 µM (active)
